Source: PubChem BioAssay (EPA / NIEHS)
Results filed as inconclusive are left out. The source made the active and inactive calls. Rule for the calls, unless noted: active = hit-call score of the fitted dose curve at least 0.9, where 1 is the maximum; inactive = score below 0.9.

Assays:
[1] = molecular target: human Retinoid X Receptor beta (RXRb), RXRB (gene 6257) (UniProt P28702); assay: ATG_RXRb_TRANS: Attagene TRANS-FACTORIAL HepG2 Assay for human Retinoid X Receptor beta (RXRb) (AID 2283013; active = hit-call score of the fitted dose curve at least 0.9, where 1 is the maximum)
Outline: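 HepG2 cells were transiently transfected with multiplexed GAL4-UAS reporters and a chimeric RXRb-Gal4 construct, then exposed for 24 h. Reporter mRNA was quantified by RT-PCR, FAM labeling, HpaI digestion and capillary electrophoresis; gain of signal was scored against DMSO.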

[2] = molecular target: human Thyroid Receptor alpha (THRa1), THRA (gene 7067) (UniProt P10827); assay: ATG_THRa1_TRANS: Attagene TRANS-FACTORIAL HepG2 Assay for human Thyroid Receptor alpha (THRa1) (AID 2283014; active = hit-call score of the fitted dose curve at least 0.9, where 1 is the maximum)
Outline: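 Transient HepG2 transfection, NR-Gal4 chimera driving GAL4-UAS reporters; 24 h compound exposure; total RNA, oligo(dT) RT, PCR, fluorescent primer extension, capillary electrophoresis. Upward direction vs DMSO control.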

[3] = read-out: E-selectin (Homo sapiens) (UniProt P16581); assay: BSK_3C_Eselectin: BioMAP Diversity Plus: 3C Assay for Eselectin Biomarker Activity (AID 2283015); settings: primary human endothelial cells (HUVEC); actives raise or lower the signal
Outline: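 HUVEC, 3C stimulation; compound exposure 24 h; E-selectin by ELISA; gain- or loss-of-signal fitted bidirectionally vs DMSO baseline.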

[4] = read-out: Interleukin-1 alpha (IL1a), IL1A (gene 3552); assay: BSK_BE3C_IL1a: BioMAP Diversity Plus: BE3C Assay for Interleukin-1 alpha (IL1a) Biomarker Activity (AID 2283016); settings: primary human bronchial epithelial cells; actives raise or lower the signal
Outline: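 Human primary bronchial epithelial cells, 24 h chemical exposure; IL-1a quantified by ELISA, fitted bidirectionally against DMSO. Cytotoxicity assessed in parallel by SRB total-protein staining at the time of measurement.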

[5] = read-out: Monocyte Chemoattractant Protein-1 (MCP1), CCL2 (gene 6347); assay: BSK_3C_MCP1: BioMAP Diversity Plus: 3C Assay for Monocyte Chemoattractant Protein-1 (MCP1) Biomarker Activity (AID 2283017); settings: primary human endothelial cells (HUVEC); actives raise or lower the signal
Outline: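 HUVEC, 3C system; 24 h chemical exposure; MCP-1 by ELISA; bidirectional curve fit vs DMSO baseline.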

[6] = read-out: Monocyte Chemoattractant Protein-1 (MCP1), CCL2 (gene 6347); assay: BSK_4H_MCP1: BioMAP Diversity Plus: 4H Assay for Monocyte Chemoattractant Protein-1 (MCP1) Biomarker Activity (AID 2283018); settings: primary human endothelial cells (HUVEC); actives raise or lower the signal
Outline: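 Human umbilical vein endothelial cells (4H system) exposed to chemicals for 24 h in 96-well format. MCP-1 measured by ELISA; bidirectional fitting against DMSO, with SRB total-protein staining in parallel cultures for cytotoxicity.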

[7] = read-out: Human Leukocyte Antigen - DR isotype (HLADR), HLA-DRA (gene 3122); assay: BSK_3C_HLADR: BioMAP Diversity Plus: 3C Assay for Human Leukocyte Antigen - DR isotype (HLADR) Biomarker Activity (AID 2283019); settings: primary human endothelial cells (HUVEC); actives raise or lower the signal
Outline: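 HUVEC, 3C stimulation, 24 h post-dose; HLA-DR by ELISA; bidirectional curve fit vs DMSO baseline; gain or loss of signal scored.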

[8] = read-out: Interleukin-8 (IL8), CXCL8 (gene 3576); assay: BSK_3C_IL8: BioMAP Diversity Plus: 3C Assay for Interleukin-8 (IL8) Biomarker Activity (AID 2283020); settings: primary human endothelial cells (HUVEC); actives raise or lower the signal
Outline: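 Primary human umbilical vein endothelial cells were dosed for 24 h. IL-8 was quantified by ELISA and fitted bidirectionally against DMSO. Cytotoxicity was assessed in parallel cultures by SRB staining at 560 nm.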

[9] = read-out: Monokine induced gamma interferon (MIG), CXCL9 (gene 4283); assay: BSK_3C_MIG: BioMAP Diversity Plus: 3C Assay for Monokine induced gamma interferon (MIG) Biomarker Activity (AID 2283021); settings: primary human endothelial cells (HUVEC); actives raise or lower the signal
Outline: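 HUVEC primary endothelial cultures dosed with chemical; MIG quantified by ELISA at 24 h. Data fitted bidirectionally against DMSO control, with parallel SRB total-protein staining for cytotoxicity.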

[10] = molecular target: human Vitamin D Receptor (VDR), VDR (gene 7421) (UniProt P11473); assay: ATG_VDR_TRANS: Attagene TRANS-FACTORIAL HepG2 Assay for human Vitamin D Receptor (VDR) (AID 2283022; active = hit-call score of the fitted dose curve at least 0.9, where 1 is the maximum)
Outline: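 RT-PCR/capillary electrophoresis read-out of reporter mRNA induction in transiently transfected HepG2; 24 h dosing; chimeric NR-Gal4 (TRANS format); gain-of-signal fit against DMSO baseline.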

[11] = BSK_3C_SRB: Viability Assessment in the BioMAP Diversity Plus: 3C Assay (AID 2283023); settings: primary human endothelial cells (HUVEC);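 note: cells read 24 h after compound dosing; fitted both ways against DMSO so a hit may be signal rise or drop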
Outline: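 HUVEC, 24 h post-dose; 10% TCA fix, 0.1% SRB stain, A560 nm. Bidirectional curve fit vs DMSO negative control.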

[12] = read-out: Matrix Metallopeptidase 1 (MMP1), MMP1 (gene 4312); assay: BSK_BE3C_MMP1: BioMAP Diversity Plus: BE3C Assay for Matrix Metallopeptidase 1 (MMP1) Biomarker Activity (AID 2283024); settings: primary human bronchial epithelial cells; actives raise or lower the signal
Outline: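 Human primary bronchial epithelial cells (BE3C system) dosed for 24 h; MMP-1 quantified by ELISA. Bidirectional fit against DMSO; cytotoxicity tracked in parallel cultures by SRB total-protein staining.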

[13] = read-out: Pselectin, SELP (gene 6403); assay: BSK_4H_Pselectin: BioMAP Diversity Plus: 4H Assay for Pselectin Biomarker Activity (AID 2283026); settings: primary human endothelial cells (HUVEC); actives raise or lower the signal
Outline: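 Primary human umbilical vein endothelial cells were treated 24 h, and cell-surface P-selectin was then quantified by ELISA. Bidirectional fit versus DMSO; cytotoxicity checked in parallel cultures by SRB total-protein staining.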

[14] = BSK_4H_SRB: Viability Assessment in the BioMAP Diversity Plus: 4H Assay (AID 2283027); settings: primary human endothelial cells (HUVEC);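 note: cells exposed to compound for 24 h before staining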;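 for AC50: curves fitted both ways versus DMSO so AC50 may be loss or gain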
Outline: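 Human umbilical vein endothelial cells were dosed with chemical and, after 24 h, fixed with 10% TCA, stained with 0.1% sulforhodamine B, and read at 560 nm to give total protein as a cytotoxicity measure. Bidirectional fitting relative to DMSO control.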

[15] = BSK_BE3C_SRB: Viability Assessment in the BioMAP Diversity Plus: BE3C Assay (AID 2283028); settings: primary human bronchial epithelial cells;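 for AC50: fitted both ways so AC50 may mark signal gain or loss versus DMSO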
Outline: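 Primary human bronchial epithelium; chemical dosing, 24 h; 10% TCA fix, 0.1% SRB stain, A560; bidirectional fit vs DMSO baseline.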

[16] = read-out: Thrombomodulin, THBD (gene 7056); assay: BSK_3C_Thrombomodulin: BioMAP Diversity Plus: 3C Assay for Thrombomodulin Biomarker Activity (AID 2283029); settings: primary human endothelial cells (HUVEC); actives raise or lower the signal
Outline: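 Human umbilical vein endothelial cells were exposed to chemicals for 24 h; cell-surface thrombomodulin quantified by ELISA, with bidirectional fitting against DMSO baseline.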

[17] = read-out: Urokinase-type plasminogen activator receptor (uPAR), PLAUR (gene 5329); assay: BSK_4H_uPAR: BioMAP Diversity Plus: 4H Assay for Urokinase-type plasminogen activator receptor (uPAR) Biomarker Activity (AID 2283030); settings: primary human endothelial cells (HUVEC); actives raise or lower the signal
Outline: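 HUVEC, 24 h post-dose; uPAR by ELISA; bidirectional fit vs DMSO baseline.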

[18] = BSK_3C_Vis: BioMAP Diversity Plus: 3C Assay for Morphology Visualization (AID 2283025); settings: primary human endothelial cells (HUVEC);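 note: fitted both ways so gain or loss versus DMSO counts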;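 for AC50: light microscopy image of cell morphology used as background control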
Outline: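 Human umbilical vein endothelial cell morphology was inspected by light microscopy 24 h after chemical dosing; scored bidirectionally relative to DMSO.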

Measured: AC50

Chain of human Vitamin D Receptor (VDR), VDR (gene 7421) (P11473 whole entry, looked up, the tested form may be a part): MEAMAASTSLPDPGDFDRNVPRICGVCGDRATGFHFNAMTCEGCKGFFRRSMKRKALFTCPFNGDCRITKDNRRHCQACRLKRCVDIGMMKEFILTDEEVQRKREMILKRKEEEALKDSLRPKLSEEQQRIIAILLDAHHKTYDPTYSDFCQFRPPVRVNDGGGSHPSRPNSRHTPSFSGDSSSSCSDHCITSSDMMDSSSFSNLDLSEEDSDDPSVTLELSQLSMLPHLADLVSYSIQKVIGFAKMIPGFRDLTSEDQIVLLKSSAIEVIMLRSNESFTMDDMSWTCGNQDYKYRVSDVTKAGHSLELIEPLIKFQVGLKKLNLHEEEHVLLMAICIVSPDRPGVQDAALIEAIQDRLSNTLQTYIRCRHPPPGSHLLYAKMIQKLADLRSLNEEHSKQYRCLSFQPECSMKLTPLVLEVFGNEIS
Chain of human Retinoid X Receptor beta (RXRb), RXRB (gene 6257) (P28702 whole entry, looked up, the tested form may be a part): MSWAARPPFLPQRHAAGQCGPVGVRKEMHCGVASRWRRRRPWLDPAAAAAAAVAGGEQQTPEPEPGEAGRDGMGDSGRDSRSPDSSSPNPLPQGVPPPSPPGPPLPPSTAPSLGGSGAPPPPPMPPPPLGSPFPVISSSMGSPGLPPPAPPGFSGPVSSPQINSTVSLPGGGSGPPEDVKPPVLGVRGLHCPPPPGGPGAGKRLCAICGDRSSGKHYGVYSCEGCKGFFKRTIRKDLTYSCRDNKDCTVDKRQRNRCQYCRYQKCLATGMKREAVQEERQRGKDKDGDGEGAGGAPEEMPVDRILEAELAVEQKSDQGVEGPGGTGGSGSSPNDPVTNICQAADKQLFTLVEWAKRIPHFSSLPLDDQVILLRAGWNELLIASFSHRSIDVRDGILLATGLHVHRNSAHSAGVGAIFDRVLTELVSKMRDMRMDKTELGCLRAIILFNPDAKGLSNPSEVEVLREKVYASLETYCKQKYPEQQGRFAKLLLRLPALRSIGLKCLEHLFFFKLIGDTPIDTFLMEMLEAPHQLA
Chain of human Thyroid Receptor alpha (THRa1), THRA (gene 7067) (P10827 whole entry, looked up, the tested form may be a part): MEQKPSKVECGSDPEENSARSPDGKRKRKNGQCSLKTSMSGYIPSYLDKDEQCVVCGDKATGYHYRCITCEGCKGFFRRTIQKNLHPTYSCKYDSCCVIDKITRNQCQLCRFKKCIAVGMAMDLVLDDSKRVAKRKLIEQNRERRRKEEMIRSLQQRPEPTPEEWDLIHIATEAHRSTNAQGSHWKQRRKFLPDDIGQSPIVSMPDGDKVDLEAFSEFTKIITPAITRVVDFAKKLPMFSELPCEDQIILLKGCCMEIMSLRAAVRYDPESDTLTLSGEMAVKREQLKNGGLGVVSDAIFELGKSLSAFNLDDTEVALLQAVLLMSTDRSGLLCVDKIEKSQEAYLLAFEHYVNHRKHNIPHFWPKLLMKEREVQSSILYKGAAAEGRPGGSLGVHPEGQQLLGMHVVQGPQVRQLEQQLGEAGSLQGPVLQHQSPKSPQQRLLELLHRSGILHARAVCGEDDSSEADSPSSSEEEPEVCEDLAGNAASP
Chain of E-selectin (Homo sapiens) (P16581 whole entry, looked up): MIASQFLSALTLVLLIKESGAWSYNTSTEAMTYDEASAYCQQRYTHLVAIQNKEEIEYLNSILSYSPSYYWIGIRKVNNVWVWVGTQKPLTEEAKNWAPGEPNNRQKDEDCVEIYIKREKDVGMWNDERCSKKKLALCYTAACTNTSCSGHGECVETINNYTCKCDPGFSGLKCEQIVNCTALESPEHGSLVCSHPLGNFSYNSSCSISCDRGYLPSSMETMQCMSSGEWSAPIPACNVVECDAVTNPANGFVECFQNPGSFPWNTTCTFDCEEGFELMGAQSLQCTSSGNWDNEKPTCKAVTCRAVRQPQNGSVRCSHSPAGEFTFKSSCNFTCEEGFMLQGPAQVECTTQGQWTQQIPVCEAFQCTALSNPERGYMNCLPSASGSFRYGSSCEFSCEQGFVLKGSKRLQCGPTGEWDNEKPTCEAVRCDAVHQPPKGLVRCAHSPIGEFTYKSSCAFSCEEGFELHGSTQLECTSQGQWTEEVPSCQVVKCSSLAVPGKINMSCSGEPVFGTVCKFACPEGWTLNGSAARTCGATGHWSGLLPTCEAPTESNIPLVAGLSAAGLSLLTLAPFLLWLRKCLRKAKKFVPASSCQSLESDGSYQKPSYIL

CCCCCCCCCCCCCCCCOS(=O)(=O)O
active: [1] 14.6 µM | [4] 14.7 µM | [15] 16.6 µM
not listed: [18]
inactive: all other assays above

CC(C)c1nnc2ccc(-c3ocnc3-c3cc(F)ccc3F)cn12
active: [5] 1 µM | [7] 0.833 µM | [8] 148 nM | [11] 0.61 µM | [12] 1.05 µM
not listed: [2] | [16] | [18]
inactive: all other assays above

CC(C)CC(C)O (stereo not given)
not listed: [1] | [2] | [10] | [18]
inactive: all other assays above

CCCc1ccccc1
not listed: [16]
inactive: all other assays above

CC(=O)c1ccccc1
not listed: [1] | [10] | [16]
inactive: all other assays above

OC[C@H]1O[C@@H]2O[C@H]3[C@H](O)[C@@H](O)[C@@H](O[C@H]4[C@H](O)[C@@H](O)[C@@H](O[C@H]5[C@H](O)[C@@H](O)[C@@H](O[C@H]6[C@H](O)[C@@H](O)[C@@H](O[C@H]7[C@H](O)[C@@H](O)[C@@H](O[C@H]1[C@H](O)[C@H]2O)O[C@@H]7CO)O[C@@H]6CO)O[C@@H]5CO)O[C@@H]4CO)O[C@@H]3CO
not listed: [2] | [16]
inactive: all other assays above

Cn1cc[nH]c1=S
not listed: [2] | [10] | [16] | [18]
inactive: all other assays above

CC(C)C(=O)Nc1ccc([N+](=O)[O-])c(C(F)(F)F)c1
active: [1] 13.3 µM | [2] 100 µM | [7] 34.1 µM
not listed: [5] | [10] | [16] | [18]
inactive: all other assays above

O=S(=O)(O)c1ccc(N=Nc2c(O)ccc3cc(S(=O)(=O)O)ccc23)cc1
not listed: [5]
inactive: all other assays above

CCCC(CCC)C(=O)O
not listed: [2] | [5] | [18]
inactive: all other assays above

OC[C@H]1O[C@@](CO)(O[C@H]2O[C@H](CO)[C@@H](O)[C@H](O)[C@H]2O)[C@@H](O)[C@@H]1O
not listed: [2] | [10] | [18]
inactive: all other assays above

CCCCN1C(=O)[C@@H]([C@H](O)C2CCCCC2)NC(=O)C12CCN(Cc1ccc(Oc3ccc(C(=O)O)cc3)cc1)CC2
active: [7] 32.1 µM | [11] 27.3 µM | [14] 23.6 µM | [17] 20 µM
not listed: [1] | [2] | [5] | [10] | [18]
inactive: all other assays above

OCCOCCOCCO
not listed: [2] | [5] | [8] | [18]
inactive: all other assays above

CCCOc1ccc(S(=O)(=O)N2CCN(CC)CC2)cc1-c1nc2c(CC)n(Cc3ccccn3)nc2c(=O)[nH]1
not listed: [2] | [16]
inactive: all other assays above

CCn1nc(C)c2c1C(=O)NCC(c1ccc(O)cc1)=N2
not listed: [5] | [10] | [18]
inactive: all other assays above

Nc1ccn([C@@H]2O[C@H](CO)[C@@H](O)[C@@H]2O)c(=O)n1
active: [11] 7.44 µM | [18] 39 µM | [17] 4.93 µM
not listed: [2] | [5] | [16]
inactive: all other assays above

OCCNCCO
not listed: [1] | [2] | [10] | [16] | [18]
inactive: all other assays above

CC(C)CCCCCCOC(=O)C1CCCCC1C(=O)OCCCCCCC(C)C (stereo not given)
not listed: [1]
inactive: all other assays above

O=S1(=O)CCCO1
not listed: [10] | [16] | [18]
inactive: all other assays above

CNC(C)=O
not listed: [10] | [16] | [18]
inactive: all other assays above

C=CN1CCCC1=O
not listed: [1] | [2] | [10] | [16] | [18]
inactive: all other assays above
